Experimental findings from PMC4336329 (PLoS ONE, 2015) are described below.

Screen size: about 310,000 compounds; about 14,000 (4.5%) showed an effect of 50% or more. The effect is printed as a negative number. The list comes from a sample in which strong results are over-represented; it also holds similar structures and randomly drawn compounds.
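Further: peak tail current of the secondary pulse compared with the same well before compound.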

The target of this assay is human ether-à-go-go-related gene (hERG) potassium channel (human, UniProt Q12809). Briefly: primary screen, population patch clamp on CHO cells stably expressing hERG; higher = less effect of the substance.
Chain of human ether-à-go-go-related gene (hERG) potassium channel (Q12809 whole entry, looked up): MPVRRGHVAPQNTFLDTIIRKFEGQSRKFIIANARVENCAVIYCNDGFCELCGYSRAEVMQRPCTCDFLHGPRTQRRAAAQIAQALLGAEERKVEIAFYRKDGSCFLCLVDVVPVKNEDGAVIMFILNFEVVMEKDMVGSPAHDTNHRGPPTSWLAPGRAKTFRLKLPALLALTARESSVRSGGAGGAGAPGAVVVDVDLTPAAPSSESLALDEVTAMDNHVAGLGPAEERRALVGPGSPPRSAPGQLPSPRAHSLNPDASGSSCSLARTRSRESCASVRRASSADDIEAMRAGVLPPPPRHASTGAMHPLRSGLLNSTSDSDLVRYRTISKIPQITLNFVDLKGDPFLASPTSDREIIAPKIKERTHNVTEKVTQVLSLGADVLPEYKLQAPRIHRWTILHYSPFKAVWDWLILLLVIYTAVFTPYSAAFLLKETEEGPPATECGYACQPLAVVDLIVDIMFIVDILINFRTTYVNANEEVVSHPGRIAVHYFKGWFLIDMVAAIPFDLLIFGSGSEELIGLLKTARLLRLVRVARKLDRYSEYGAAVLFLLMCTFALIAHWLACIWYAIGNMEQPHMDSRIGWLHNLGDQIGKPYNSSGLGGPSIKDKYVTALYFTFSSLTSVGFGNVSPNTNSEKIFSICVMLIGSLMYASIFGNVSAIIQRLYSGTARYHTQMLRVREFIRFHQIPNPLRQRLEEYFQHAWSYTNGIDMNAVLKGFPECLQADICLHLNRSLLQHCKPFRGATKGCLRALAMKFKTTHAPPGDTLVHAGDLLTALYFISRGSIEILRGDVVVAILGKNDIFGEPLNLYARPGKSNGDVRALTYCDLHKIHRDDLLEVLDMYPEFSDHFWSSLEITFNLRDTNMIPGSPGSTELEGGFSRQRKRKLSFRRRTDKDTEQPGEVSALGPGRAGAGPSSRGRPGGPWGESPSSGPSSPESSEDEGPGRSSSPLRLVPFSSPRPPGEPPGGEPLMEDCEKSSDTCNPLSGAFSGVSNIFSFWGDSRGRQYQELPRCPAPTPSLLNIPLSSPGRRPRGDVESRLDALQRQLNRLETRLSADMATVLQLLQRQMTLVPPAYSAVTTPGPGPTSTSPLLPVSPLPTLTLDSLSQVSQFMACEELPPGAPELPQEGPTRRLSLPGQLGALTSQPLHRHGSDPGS
Turning to `Cc1cc(OCC(=O)N2CCC(C(N)=O)CC2)c2c(C)cc(=O)oc2c1`, the “hERG current change (%, negative = inhibition) at 10uM” value worked out at 15.6%.

`COc1ccc(-n2c(Cc3cccn3C)nnc2SCC(=O)Nc2ccc(F)cc2F)cc1`: the “hERG current change (%, negative = inhibition) at 10uM” value is -57.4%.

On to `CC(C)n1c(SCC(=O)Nc2nc3c(s2)CCCC3)nc2c1c(=O)n(C)c(=O)n2C`, for which the “hERG current change (%, negative = inhibition) at 10uM” value was -59.2%.

In the case of `Cl.O=C1CSC(c2ccccc2F)N1CCN1CCCCC1` (centres unmarked), the “hERG current change (%, negative = inhibition) at 10uM” value is given as -10.6%.

With `Cc1cc(NC(=O)c2ccc(Cl)cc2)ccc1NC(=O)c1ccccc1Cl`, the “hERG current change (%, negative = inhibition) at 10uM” value is 9.97%.

On to `O=C(CSc1nc2nccnc2c(=O)n1Cc1cccs1)Nc1ccccc1`, for which the “hERG current change (%, negative = inhibition) at 10uM” value is on record as -74.9%.

For the compound `Cc1sc(NC(=O)c2ccco2)c(CN2CCC(C)CC2)c1C`, the “hERG current change (%, negative = inhibition) at 10uM” value is on record as -16.2%.

For the compound `c1ccc(-c2nc(-n3ccnc3)nc(-n3ccnc3)n2)cc1`, the “hERG current change (%, negative = inhibition) at 10uM” value is -69.4%.

As to `CCOC(=O)CC(NC(=O)c1cc2cccc(OC)c2oc1=O)c1cccc([N+](=O)[O-])c1` (centres unmarked), the “hERG current change (%, negative = inhibition) at 10uM” value is listed as -23%.

With `CC(=O)Nc1ccc(N2C(=O)c3cccc4c(O)ccc(c34)C2=O)cc1`, the “hERG current change (%, negative = inhibition) at 10uM” value came out at 13.4%.

For the compound `O=C(/C(C=Nc1cccc(C(F)(F)F)c1)=C(/O)c1ccco1)C(F)(F)F`, the “hERG current change (%, negative = inhibition) at 10uM” value is -29.8%.

`COC(=O)c1[nH]c2ccc(C)cc2c1NC(=O)CN1CCN(c2ccc(F)cc2)CC1`: the “hERG current change (%, negative = inhibition) at 10uM” value came out at -1.02%.

Take `Cc1cc(OCC(=O)OC(C)(C)C)c2c3c(c(=O)oc2c1)CCC3`: the “hERG current change (%, negative = inhibition) at 10uM” value is 5.64%.

Take `Cc1nn(Cc2ccccc2)c(C)c1NC(=O)CSc1nc(C2CC2)nc2c1cnn2-c1ccccc1`: the “hERG current change (%, negative = inhibition) at 10uM” value is listed as 8.84%.

As to `Clc1ccc(CNc2ncccn2)cc1`, the “hERG current change (%, negative = inhibition) at 10uM” value is listed as 13.5%.

For the compound `CCN(CC(=O)NCc1ccc(F)cc1)C(=O)c1ccc2c(c1)OCO2`, the “hERG current change (%, negative = inhibition) at 10uM” value is -5.66%.

For `COc1ccc(C(CNC(=O)COc2ccccc2C)N2CCCC2)cc1` (centres unmarked), the “hERG current change (%, negative = inhibition) at 10uM” value is reported as -40.8%.

On to `O=C(Cc1coc2cc3c(cc12)CCC3)NCC1(N2CCCCC2)CCCCC1`, for which the “hERG current change (%, negative = inhibition) at 10uM” value was -76.9%.

With `Cc1cc(C(=O)N2CCN(c3ccc([N+](=O)[O-])cc3)CC2)no1`, the “hERG current change (%, negative = inhibition) at 10uM” value is -70.6%.

In the case of `Cc1nn2cc(-c3ccc(Cl)cc3)cnc2c1Br`, the “hERG current change (%, negative = inhibition) at 10uM” value is reported as 10.3%.

For the compound `O=C(O)C(=O)O.c1ccc(-c2ccccc2OCCCN2CCCCC2)cc1`, the “hERG current change (%, negative = inhibition) at 10uM” value is recorded as -74.6%.

In the case of `O=C1CSC(c2ccc([N+](=O)[O-])cc2)N1C1CCCCC1` (centres unmarked), the “hERG current change (%, negative = inhibition) at 10uM” value is listed as -47.4%.

For `Cc1cc(C)c(S(=O)(=O)N2CCN(C(=O)CCn3nc(C)c(C)c3C)CC2)c(C)c1`, the “hERG current change (%, negative = inhibition) at 10uM” value was -35.8%.

`O=C(CSc1nnc(-c2ccncc2)n1Cc1ccco1)Nc1nc(-c2ccccc2)cs1`: the “hERG current change (%, negative = inhibition) at 10uM” value is recorded as -57.4%.

Consider `COC(=O)c1cc(COC(=O)c2cccnc2SC)oc1C`, for which the “hERG current change (%, negative = inhibition) at 10uM” value was -5.24%.

Turning to `CCCn1nc(C(=O)NNC(=O)CCCOc2ccc(OC)cc2)c2ccccc2c1=O`, the “hERG current change (%, negative = inhibition) at 10uM” value stood at -8.53%.

For `NC(=O)Cn1nnc(-c2ccc(CN3CCCCC3)cc2)n1`, the “hERG current change (%, negative = inhibition) at 10uM” value is listed as 21.6%.

Turning to `COc1ccccc1CN(Cc1cccnc1)S(=O)(=O)c1ccc(-n2cnnn2)c(OC)c1`, the “hERG current change (%, negative = inhibition) at 10uM” value is recorded as -63%.

`CCOc1ccc(N(CC(=O)Nc2ccc(OC)cc2)S(=O)(=O)c2c(C)[nH]c(=O)[nH]c2=O)cc1`: the “hERG current change (%, negative = inhibition) at 10uM” value was 1.99%.

As for `CCN(CC(=O)NCc1cccs1)C(=O)c1cc(S(=O)(=O)N2CCCCC2)ccc1Cl`, the “hERG current change (%, negative = inhibition) at 10uM” value came out at -40.2%.

As to `COCc1c(C(=O)N2CCN(c3ncccn3)CC2)oc2ccccc12`, the “hERG current change (%, negative = inhibition) at 10uM” value is given as -7.68%.

Consider `CCCNC(=O)c1ccc(C)c(NC(=O)C2=C(C)OCCS2)c1`, for which the “hERG current change (%, negative = inhibition) at 10uM” value is given as 3.06%.

Consider `O=C(c1cc2nc(-c3ccco3)cc(C(F)(F)F)n2n1)N1CCN(c2ccc(F)cc2)CC1`, for which the “hERG current change (%, negative = inhibition) at 10uM” value is listed as -34.5%.

Take `COc1ccc(C(=O)OCC(=O)NCC2CCCO2)cc1` (centres unmarked): the “hERG current change (%, negative = inhibition) at 10uM” value is listed as 17.7%.

On to `COc1cc(/C=N/Nc2nc(Nc3ccccc3)nc(N3CCOCC3)n2)ccc1OC(=O)c1ccco1`, for which the “hERG current change (%, negative = inhibition) at 10uM” value is 13.6%.

Turning to `OCc1ccccc1OCCCOc1cccc2cccnc12`, the “hERG current change (%, negative = inhibition) at 10uM” value is given as -3.4%.

On to `COc1ccc(C(CCNCc2ccc(OC(C)C)cc2)c2ccccc2OC)cc1` (centres unmarked), for which the “hERG current change (%, negative = inhibition) at 10uM” value is -76%.

Take `C=CCn1c(O)c(C(C)=NCc2cc(OC)cc(OC)c2)c(=O)[nH]c1=O`: the “hERG current change (%, negative = inhibition) at 10uM” value is reported as -37%.

Turning to `CCOC(=O)CNC(=O)C1CCN(S(=O)(=O)c2ccc(-c3nn[nH]n3)cc2)CC1`, the “hERG current change (%, negative = inhibition) at 10uM” value came out at 8.58%.

For `O=C(NCC(=O)N1CCN(Cc2ccccc2)CC1)c1ccc(Cl)cc1`, the “hERG current change (%, negative = inhibition) at 10uM” value worked out at -27.9%.

Regarding `OCCOCCn1c(C2CCCN2c2nc(-c3ccc(F)cc3)cs2)nc2cc(Cl)c(Cl)cc21` (centres unmarked), the “hERG current change (%, negative = inhibition) at 10uM” value was -28.7%.

For `COc1ccc(OCC(O)Cn2c(N3CCCCC3)nc3c2c(=O)[nH]c(=O)n3C)cc1` (centres unmarked), the “hERG current change (%, negative = inhibition) at 10uM” value is on record as -5.73%.

As to `CC(C)c1nc2oc3c(N(C)CCO)ncnc3c2c2c1CCC2`, the “hERG current change (%, negative = inhibition) at 10uM” value is listed as -28.1%.

In the case of `COc1cc(-c2nc(C(=O)NC3CCCCC3)cc3c2[nH]c2ccccc23)cc(OC)c1OC`, the “hERG current change (%, negative = inhibition) at 10uM” value is recorded as -8.67%.

As to `CCN(CC)CCNC(=O)c1cc(-c2cccnc2)nc2ccc(S(=O)(=O)N3CCC(C)CC3)cc12`, the “hERG current change (%, negative = inhibition) at 10uM” value is recorded as -65.1%.

Take `Oc1ccc(-c2cccc(-c3ccc(O)cc3)n2)cc1`: the “hERG current change (%, negative = inhibition) at 10uM” value is 15.5%.

Regarding `COc1ccc(CN2CC(C(=O)NCCCOC(C)C)CC2=O)cc1` (centres unmarked), the “hERG current change (%, negative = inhibition) at 10uM” value is given as 0.406%.

As for `CCCC(c1nnnn1Cc1ccco1)N1CCN(c2ccccc2)CC1.Cl` (centres unmarked), the “hERG current change (%, negative = inhibition) at 10uM” value is listed as -19.6%.

As to `Cc1ccnc(NC(=O)c2oc3ccccc3c2C)c1`, the “hERG current change (%, negative = inhibition) at 10uM” value was 24.7%.

Turning to `COc1ccc(/C=C2/SC(=S)N(CCCC(=O)Nc3cccc(O)c3)C2=O)cc1`, the “hERG current change (%, negative = inhibition) at 10uM” value amounted to 9.11%.

As to `O=C(NCCCCc1ccccc1)C12CN(Cc3ccccc3)CC1C(c1ccc([N+](=O)[O-])cc1)=NO2` (centres unmarked), the “hERG current change (%, negative = inhibition) at 10uM” value is given as 5.9%.

For the compound `COc1ccc(F)cc1C(=O)C1CCCN(Cc2ccc(Sc3nncn3C)o2)C1` (centres unmarked), the “hERG current change (%, negative = inhibition) at 10uM” value is reported as 12.6%.

On to `CCc1ccc(N(CC)c2ncnc3nc[nH]c23)cc1`, for which the “hERG current change (%, negative = inhibition) at 10uM” value amounted to -4.89%.

Consider `CCN(CC1CCCN(CCc2cccc(OC)c2)C1)C(=O)c1ccc(COC)o1` (centres unmarked), for which the “hERG current change (%, negative = inhibition) at 10uM” value was -71%.

As for `CC(=O)Nc1ccc(S(=O)(=O)N2CCCN(S(=O)(=O)c3ccc(NC(C)=O)cc3)CC2)cc1`, the “hERG current change (%, negative = inhibition) at 10uM” value was determined as -0.406%.

As for `COC1CCCN(Cc2cn(C)nc2-c2ccc(Oc3ccccc3)cc2)C1` (centres unmarked), the “hERG current change (%, negative = inhibition) at 10uM” value was -40.7%.
